In the library only some 31% were active in any assay of this set; here they are far more common.
CYP2C9 activ – activators of human CYP2C9; P11712; recombinant CYP2C9, luciferin-H conversion, luminescence; stronger effect = higher value; factor 1 = untreated enzyme, 0 = blocked; activation factor at 5 µM; 96,000 compounds, 1.4% hits; AID 1024;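 active = activation factor of 2 or more for CYP2C9 at a 5 µM dose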
CYP2C9 inhib – human CYP2C9 inhibition; P11712; CYP2C9 Supersomes, luciferin-H conversion, luminescence; inhibition, % at 5 µM; 96,000 compounds, 20% hits;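 active = blocking of liver enzyme CYP2C9 beyond about 50% at 5 µM, limit read from the data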
CYP2C19 act – cytochrome P450 2C19 (human) activation; P33261; recombinant CYP2C19, luciferin-H EGE luminescence; stronger effect = higher value; 0 = fully inhibited enzyme, 1 = untreated enzyme; AID 1025; activation factor at 5 µM; 96,000 tested, under 10 active;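 active = activation factor of at least 2 at 5 µM in the primary screen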
Target sequence (P33261 whole entry, looked up): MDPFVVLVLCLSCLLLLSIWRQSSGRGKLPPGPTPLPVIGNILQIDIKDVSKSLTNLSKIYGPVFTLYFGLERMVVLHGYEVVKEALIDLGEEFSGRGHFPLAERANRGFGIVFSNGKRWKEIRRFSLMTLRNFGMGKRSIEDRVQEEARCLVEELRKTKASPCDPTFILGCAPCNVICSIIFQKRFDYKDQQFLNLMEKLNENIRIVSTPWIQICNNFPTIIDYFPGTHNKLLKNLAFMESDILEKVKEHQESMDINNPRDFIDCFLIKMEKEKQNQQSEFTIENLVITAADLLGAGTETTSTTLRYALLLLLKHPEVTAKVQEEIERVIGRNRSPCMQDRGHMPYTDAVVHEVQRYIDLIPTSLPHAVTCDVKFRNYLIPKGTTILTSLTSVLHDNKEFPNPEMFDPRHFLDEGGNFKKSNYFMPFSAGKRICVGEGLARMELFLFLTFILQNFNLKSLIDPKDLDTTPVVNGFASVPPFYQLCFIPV
PLAP activator – human PLAP activation. 96,000 compounds, 1.2% hits. purified PLAP enzyme, luminescent substrate read-out; stronger effect = higher value. activation fold at 20 µM. P05187; in the data active = activation fold above about 2
CYP2C19 inhib – inhibitors of human CYP2C19. P33261. 96,000 compounds, 21% hits. CYP2C19 Supersomes, luciferin-H EGE luminescence, 30 min. inhibition, % at 5 µM;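 active = CYP2C19 inhibition above a set limit at 5 µM in the primary screen, cut at about 50% in these data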
Of the large screens only hits and unclear results are named; the others gave an inactive call.

CC(C)Oc1ccc(C(=O)O)c(C(=O)O)c1	none
Cn1nnc2cc(C(=O)N3CCN(c4ccccc4)CC3)ccc21	none
CCN(CC)S(=O)(=O)c1cccc(NC(=O)COC(=O)c2ccc(Br)o2)c1	CYP2C9 inhib 65
Cc1ccc(NS(=O)(=O)c2ccc3c(c2)oc(=O)n3C)cc1F	CYP2C9 inhib 76, CYP2C19 inhib 56
CCOC(=O)c1[nH]nc2c1C(=O)N(CC)C2=O	none
COc1ccc(-c2ccc(C3C(C#N)=C(N)Oc4n[nH]c(C)c43)o2)cc1 (configuration not stated)	none
CCN(CC)S(=O)(=O)c1ccc(-c2nnc3sc4cccc(C)c4n23)cc1	CYP2C9 inhib 78, CYP2C19 inhib 72
COC(=O)c1ccc(NC(=O)c2ccccc2N(C)S(=O)(=O)c2ccccc2)cc1	none
Cc1ncc(S(=O)(=O)c2ccccc2)c(-c2ccccc2Cl)n1	CYP2C19 inhib 61.5
O=C(Nc1c(Cl)cc(Cl)cc1C(=O)NCc1cccnc1)c1ccc(Cl)cc1Cl	none
COc1ccc(S(=O)(=O)N2CCC(C(=O)NC3CC3)CC2)cc1Cl	CYP2C19 inhib 77.8
CCCCNC(=O)c1onc(CSc2ccc(C(C)C)cc2)c1C(=O)O	CYP2C9 inhib 93.8
CCN1/C(=C/C(C)=O)Sc2ccc(OC)cc21	none
CCCCn1c(SCC(=O)NCc2ccco2)nc2ccccc2c1=O	CYP2C9 inhib 52.2, CYP2C19 inhib 64.9
COc1cccc(NC(=O)CCc2nc(-c3ccccc3F)no2)c1	CYP2C9 inhib 60.1
COc1ccc(C2CC(C(F)(F)F)n3nc(C(=O)O)c(Br)c3N2)cc1 (configuration not stated)	none
O=C(Nc1ccccc1N1CCN(C(=O)c2ccc(Cl)cc2)CC1)c1ccc(Br)cc1	CYP2C9 inhib 81.8, CYP2C19 inhib 65.5
O=C(c1cc2ccccc2oc1=O)N1CCCC1	none
Cc1ccc(S(=O)(=O)Nc2ccccc2F)cc1C(=O)NCCCN1CCCC1=O	none
CCc1cc2c(CN3CCN(CCO)CC3)cc(=O)oc2cc1O	none
COc1ccc(CCNC(=O)c2ccn[nH]2)cc1OC	none
Nc1nc2c3ccccc3nc(Cc3ccccc3)n2n1	CYP2C19 inhib 54.9
CC(C)C1N(S(=O)(=O)c2ccccc2)CCN1S(=O)(=O)c1ccccc1	CYP2C9 inhib 99.5, CYP2C19 inhib 100.0
COc1ccc(C(=O)OCCN=C2NS(=O)(=O)c3ccccc32)cc1OC	none
O=C(Nc1cc(Cl)ccc1Cl)c1ccc(OC(=O)c2ccco2)cc1	none
Cc1cc(S(=O)(=O)Nc2ccc(N(C)C)cc2)c(C)s1	CYP2C9 inhib 99.6, CYP2C19 inhib 100.4
CCOc1nc2ccccc2nc1NS(=O)(=O)c1ccccc1	none
C=CCNc1nnc(SC2CC(=O)N(c3ccc(OC)cc3)C2=O)s1 (configuration not stated)	none
CCOC(=O)c1[nH]c(C)c(C(=O)OCc2c(C)noc2C)c1C	CYP2C9 inhib 65
CC(C)(C)N1CC2([N+](=O)[O-])CN(C(C)(C)C)CC([N+](=O)[O-])(C1)C2	none
COc1ccc(C2N(S(=O)(=O)c3ccc(C)cc3)CCN2S(=O)(=O)c2ccc(C)cc2)cc1	CYP2C9 inhib 90.2, CYP2C19 inhib 95.9
CC1CCCN(c2nc3c(c(=O)n(C)c(=O)n3C)n2CCSc2nc3ccccc3o2)C1 (configuration not stated)	CYP2C9 inhib 51.2
CCCCOCCCNc1ncnc2c1[nH]c1ccccc12	CYP2C9 inhib 66, CYP2C19 inhib 52
Cc1cc(C)cc(Oc2nn[nH]n2)c1	none
O=S(=O)(NCC1CCCO1)c1ccc2oc3ccc(S(=O)(=O)NCC4CCCO4)cc3c2c1 (configuration not stated)	CYP2C9 inhib 52
Cc1ccc(C(O)P(=O)(OC2CCCCC2)OC2CCCCC2)cc1 (configuration not stated)	CYP2C9 inhib 61.6, CYP2C19 inhib 88.6
COc1ccc(CN2C(=O)CS(=O)CC2=O)cc1OC	none
C=CCn1c(=N)c(C(=O)OCC)cc2c(=O)n3cc(C)ccc3nc21	none
CC(=O)Nc1ccc(S(=O)(=O)NC2=C(N3CCN(c4ccc(F)cc4)CC3)C(=O)c3ccccc3C2=O)cc1	CYP2C9 inhib 61
COc1ccc(NC2=C(C(C)=O)C(c3ccc4c(c3)OCO4)C(C(C)=O)C(C)(O)C2)cc1 (configuration not stated)	CYP2C9 inhib 78, CYP2C19 inhib 72
O=C(Cc1ccccc1)Nc1ccccc1N1CCOCC1	none
Nn1c(-c2ccco2)n[nH]c1=S	none
O=C(CCS(=O)(=O)c1ccc(Cl)cc1)Oc1ccc2c(c1)OCO2	none
Cc1ccc(OCC(=O)NNC(=O)C2CCN(c3nc(C)cc(C)n3)CC2)cc1	none
CC(=O)Nc1ccc(S(=O)(=O)Nc2ncccn2)cc1	none
Cn1c(=O)c2c(nc(CN3CCN(C(=O)c4ccco4)CC3)n2Cc2ccc(Cl)cc2)n(C)c1=O	none
CC(C)Oc1ccc(CNC(=S)N/N=C/c2cccnc2)cc1	none
COc1cccc(-c2cc(C(=O)Nc3cc(OC)c(OC)c(OC)c3)no2)c1	CYP2C19 inhib 81.1
O=C(NCCCN=C1NS(=O)(=O)c2ccccc21)c1ccncc1	CYP2C9 inhib 79.8
COc1cc(OC)cc(C(=O)Nc2ccc(-n3cnnn3)c(C)c2)c1	CYP2C9 inhib 92.3, CYP2C19 inhib 83.1
Cc1nc([N+](=O)[O-])c(Br)n1CC(=O)c1ccc(Br)cc1	CYP2C9 inhib 54.4
Cc1cccc(C)c1N1C(=O)c2ccccc2C1=O	CYP2C19 inhib 54
CN(CC(=O)NC1CCCCC1)S(=O)(=O)c1cccc2nsnc12	none
CCn1c(CNc2ccc(F)cc2)nnc1SCC(=O)N1CCCc2ccccc21	CYP2C19 inhib 63.0
O=C(NCCCN1CCCC1=O)c1ccccc1NS(=O)(=O)c1ccc(Br)cc1	CYP2C9 inhib 80
COc1ccc(CN2CCN(C(=O)c3ccco3)CC2)cc1OCc1ccccc1	none
CSc1nncn1/N=C/c1cc(Cl)ccc1F	none
C=CCOC(=O)C1=C(C)OC(N)=C(C#N)C1c1ccc2c(c1)OCO2 (configuration not stated)	CYP2C9 inhib 97.7, CYP2C19 inhib 100.0
Cc1ccc(C)c(NC(=S)NNC(=O)c2csc3c2CCC(C)C3)c1 (configuration not stated)	CYP2C9 inhib 53, CYP2C19 inhib 86
CCOc1ccc(-n2c(COc3ccc(C)cc3)nnc2SCC(N)=O)cc1	CYP2C19 inhib 91.2
O=c1oc2ccccc2cc1C1=Nn2c(nnc2-c2cccnc2)SC1	none
CC(=O)Nc1ccc(S(=O)(=O)NCc2ccc(C(=O)NCc3ccc(Cl)cc3)cc2)cc1	none
Cc1ccccc1CSc1nccn1-c1ccccc1	CYP2C9 inhib 57, CYP2C19 inhib 82
CN(CC(=O)NCCN1CCCCCC1)S(=O)(=O)c1cccc2nsnc12	none
O=C(CC(C(=O)N1CCc2ccccc21)n1ccnc1)N1CCc2ccccc2C1 (configuration not stated)	CYP2C19 inhib 73
c1ccc2c(c1)[nH]c1c(NCC3CCCO3)ncnc12 (configuration not stated)	CYP2C9 inhib 54
Cc1cccc(C)c1NC(=O)C(NC=O)c1ccccc1 (configuration not stated)	none
COc1ccc(C(=O)c2ccc(OC)c(OC)c2)cc1	none
Cc1ccc(C(=O)NCCc2csc(-c3cccnc3)n2)cc1	CYP2C9 inhib 63
O=c1c(F)cn(C2CCCO2)c(=O)n1Cc1c(Cl)cccc1Cl (configuration not stated)	CYP2C19 inhib 66.1
